# Rows were chosen to be rich in hits. Some 8.8% of all compounds tested hit in one or more screens of this group.
# Lamin A splicing: changes lamin A minigene splicing in HeLa cells. Potency, µM (titrated, usually from 46.1 µM), without a hit: at the top dose ratio change, negative = inhibition, actives largely listed as inhibitors. HeLa LMNA splicing GFP/RFP minigene ratio, 48 h. hit rate 0.01% among 200,000; active = well fitted inhibition curve with a large enough effect in the signal ratio, with a control signal flat, not every such curve was filed as active; inconclusive = small, poorly fitted or top-dose-only effect, or effect the other way, or a change in a side signal; the % refers to the signal ratio; also: % is scaled to controls: 0 for no effect and ±100 for the full control effect
#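 Read-out is the ratio of GFP to DsRed2 object intensity, acquired by 488 nm laser-scanning cytometry on HeLa lamin A-EGFP minigene reporter cells. Compound incubation 48 hrs at 37 °C in Opti-MEM with 2% FBS; DMSO 0.5% final.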
# HTT aggregate: reduces HttQ103-GFP aggregates in PC12 cells | hit rate 1.1% among 220,000 | Potency, µM (series often up to 46.1 µM), without a hit: top-dose activity change, negative = inhibition, most hits filed as inhibitors | AID 1688 | PC12 HttQ103-GFP aggregates, Acumen cytometry, 40 h; also: % is scaled to controls: 0 for no effect and ±100 for the full control effect; nearly all actives have a fitted effect of over 60% in size
#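 Multiplexed with ATP-based cell death, this channel scores GFP aggregates in PC12 cells expressing inducible HTTex1-Q103-GFP. Induction used 100 nM tebufenozide; compounds were tested in concentration series.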
# HTT ATP protect: protects HTT-Q103 PC12 cells, measured by ATP; PC12 HTT-Q103 induced, cytoprotection, ATP luminescence, 40 h; Potency, µM (titrated, usually from 56.4 µM), inactives show cytoprotection (ATP increase), actives largely listed as activators; hit rate 0.14% among 230,000; AID 1471; also: % of control where 0% means no effect; nearly all actives have a fitted effect of over 45% in size
#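 Rat PC12, Q103 Htt exon1-GFP fusion, ecdysone promoter; tebufenozide inducer 100 nM final; compound titration; qHTS, 1500 cells/well; ATPlite luminescent read.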
# ALDH1A1 inh: blocks purified human ALDH1A1 activity | P00352 | hit rate 7.3% among 220,000 | Purified ALDH1A1, NADH fluorescence, propionaldehyde substrate | Potency, µM (titrated, usually from 75.3 µM), for inactives: top-dose activity, negative = inhibition, hits mostly inhibitors; active = well fitted inhibition curve with a large enough effect, not every such curve was filed as active; inconclusive = small, poorly fitted or top-dose-only effect, or another doubt; inactive = no such curve, though single readings can be large or run the other way;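 also: plate controls were no enzyme wells and a reference inhibitor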
# Target sequence (P00352 whole entry, looked up): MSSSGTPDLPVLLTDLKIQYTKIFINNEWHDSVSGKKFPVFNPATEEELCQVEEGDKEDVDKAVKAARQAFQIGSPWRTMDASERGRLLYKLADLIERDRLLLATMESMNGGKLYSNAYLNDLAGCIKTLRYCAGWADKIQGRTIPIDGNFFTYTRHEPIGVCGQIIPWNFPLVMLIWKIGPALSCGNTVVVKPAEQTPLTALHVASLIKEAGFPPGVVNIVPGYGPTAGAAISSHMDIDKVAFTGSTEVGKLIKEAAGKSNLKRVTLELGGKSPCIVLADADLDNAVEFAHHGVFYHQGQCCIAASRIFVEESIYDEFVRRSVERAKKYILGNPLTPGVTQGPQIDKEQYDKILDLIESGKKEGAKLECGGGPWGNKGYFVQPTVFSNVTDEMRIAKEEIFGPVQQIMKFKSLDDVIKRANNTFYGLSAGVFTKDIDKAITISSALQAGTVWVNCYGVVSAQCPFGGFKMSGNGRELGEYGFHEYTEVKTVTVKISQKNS
# HPGD inh: inhibitors of human 15-hydroxyprostaglandin dehydrogenase (HPGD); hit rate 4.3% among 150,000; Potency, µM, inactives show at the top dose activity change, negative = inhibition, most hits filed as inhibitors; purified HPGD, NADH fluorescence kinetic, PGE2 substrate; active = well fitted inhibition curve with a large enough effect, not every such curve was filed as active; inconclusive = small, poorly fitted or top-dose-only effect, or another doubt; inactive = no such curve, though single readings can be large or run the other way; also: % is scaled to controls: 0 for no effect and ±100 for the full control effect
#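 NADH formation kinetics: reaction with 30 uM PGE2 and 1 mM NAD+ (final), 20 nM enzyme, Tris-HCl pH 8 with Tween 20, after 15 min compound preincubation at room temperature. Fluorescence change, last versus first of five reads.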
# Numbers without * were called inactive; u = inconclusive; x = no result shown; [ ] = dose if it differs, or a comment. Unless noted, calls follow the shape of the dose curve; as a rule, active = well fitted curve in the direction sought with a large enough effect; inconclusive = small, poorly fitted or top-dose-only effect, or another doubt; inactive = no such curve, though single readings can be large; an effect the other way counts as inactive or inconclusive. Potency is read from the fitted curve at half-maximal effect.
SMILES,Lamin A splicing,HTT aggregate,HTT ATP protect,ALDH1A1 inh,HPGD inh
O=C(NC(=S)Nc1nc2c(s1)CCCC2)c1ccc(C(=O)c2ccccc2)cc1,u,-3%,x,3.5µM*,-23%
O=C(CSCc1ccc([N+](=O)[O-])cc1)NC1CC1,-1%,2%,13%[10 µM],6%,0%
COCCn1c(CNC(=O)c2cccc(N(C)C)c2)nc2cccnc21,-19%[46 µM],x,x,x,x
CCn1c(CNc2ccc(F)cc2)nnc1SCC(=O)OC1CCCCC1,-2%,-7%,-5%,u,16µM*
O=c1c2cc([N+](=O)[O-])ccc2nc(CN2CCN(c3ccccn3)CC2)n1-c1ccccc1F,x,2%,-26%,14µM*,x
O=C1CCCC/C1=C/Nc1ccc(S(=O)(=O)Nc2ncccn2)cc1,1%,9%,-9%,22µM*,-27%
NC(=O)COC(=O)c1oc2ccccc2c1CSc1ccc(Cl)cc1,-13%,11µM*,32%[10 µM],-5%,-4%
O=S(=O)(c1ccc(Br)cc1)N1CCN(S(=O)(=O)c2ccc(Br)cc2)CC1,x,x,3%[10 µM],-2%[13.5 µM],1%
CCN(CC)c1ccc(/C=N/NC(=S)NC)c(O)c1,x,-25%,-43%,u,x
CCOC(=O)c1cc(CC)sc1NC(=O)c1cc([N+](=O)[O-])ccc1N1CCOCC1,-2%,12%,-76%,u,-14%
CN(C)/C=N/c1sc2c(c1C#N)CCCCC2,u,23%,x,4µM*,-24%
CCCN1C(=O)/C(=C\c2ccncc2)SC1=Nc1ccccc1,u,-6%,8%[10 µM],-3%,32µM*
O=C(c1ccc(F)cc1)C(CN1CCOCC1)c1ccccc1 (configuration not stated),u,26%[9.22 µM],32µM*,u,-4%
CCCCCCCCCS(=O)(=O)N/N=C/c1cccc([N+](=O)[O-])c1,u,2%,12%,0.32µM*,20µM*
CCOC(=O)C1CCN(C(c2ccccc2)c2c(O)cc(C)n(Cc3ccco3)c2=O)CC1 (configuration not stated),-15%[46 µM],x,x,x,x
COc1ccc(-c2nnn(CC(=O)c3ccc4c(c3)OCCO4)n2)cc1OC,u,9%,-8%[1.9 µM],28µM*,-6%
CN(c1ccc(C(=O)N2CCCCC2)cc1)S(C)(=O)=O,-16%,u,-11%,6%,10µM*
O=C(NCCCn1ccnc1)c1sc2cccc(F)c2c1Cl,-9%,-16%,-5%,28µM*,-19%
COc1cccc(NC(=S)/C(=C(\[O-])c2ccc(C)c([N+](=O)[O-])c2)[n+]2ccccc2)c1,-5%,12%,6%,u,-16%
O=c1ccsn1Cc1ccccc1,7%,u,-109%,u,20µM*
COc1ccc(OC)c(NC(=O)CSc2nnc(CNC(=O)c3ccco3)o2)c1,4%,3%,0%,10µM*,-16%
CCCCC(=O)NS(=O)(=O)c1ccc(NS(C)(=O)=O)cc1,0%,15%,x,8%,-6%
Cc1ccccc1NC(=O)Cc1nc(-c2ccc3ccccc3c2)cs1,-7%,7%,-8%[10 µM],-9%,-8%
O=S(=O)(c1cccc(S(=O)(=O)N2CCCC2)c1)c1cccc(S(=O)(=O)N2CCCC2)c1,-8%,2%,-5%,u,6%
Cc1ccc(S(=O)(=O)NNC(=S)NC(=O)c2ccc([N+](=O)[O-])cc2)cc1,4%,24%,43%[10 µM],18µM*,28µM*
CO[C@H]1COC(=O)[C@H](C)NC(=O)[C@@H](C)COC(=O)[C@H]2CCCN2C(=O)C/C=C\[C@H]1C,x,x,u,9%[13.5 µM],x
O=C(Nc1nccs1)c1ccc(-c2ccc([N+](=O)[O-])cc2)o1,u,x,x,22µM*,x
CCOC(=O)C(=O)C1=C(N2CCOCC2)/C(=C\c2cccc([N+](=O)[O-])c2)CC1,-11%,1%,-18%[1.9 µM],2.2µM*,32µM*
Cc1cc(C(C)(C)C)cc(S(=O)(=O)Nc2ccc(O)c(C(=O)O)c2)c1C,25%,9%,-4%,4µM*,u
